In PubChem BioAssay (EPA / NIEHS) one finds outcome and AC50 data, which are given here for 40 compounds.

What is called AC50 is the midpoint of the concentration-response curve, whichever way the signal moves.

Active and inactive are the calls of the source. The calls were made as follows: active = hit-call score of the fitted dose curve at least 0.9, where 1 is the maximum; inactive = score below 0.9.

Read-out in this experiment: Transforming Growth Factor (TGFA), TGFA (gene 7039)
Kind of experiment: LTEA_HepaRG_TGFA: Life Technologies and Expression Analysis (LTEA) Assay for Transforming Growth Factor (TGFA) using HepaRG (AID 2283532). The settings on record: mRNA level, 48 h; actives raise or lower the signal. On the procedure: LTEA_HepaRG is a cell based, multiplexed-readout assay that uses HepaRG, a human liver cell line, with measurements taken at 48 hours after chemical dosing on a 96-well plate.LTEA_HepaRG_TGFA is one of 102 assay component(s) measured in the LTEA HepaRG cell culture assay. It is a marker of Cell proliferation, survival, death.Data from the assay component LTEA_HepaRG_TGFA was analyzed into 1 endpoint. This assay endpoint, LTEA_HepaRG_TGFA, was analyzed with bidirectional fitting relative to DMSO as the negative control and baseline of activity. Using a type of inducible reporter, measures of mRNA induction for gain or loss-of-signal activity can be used to understand regulation of transcription factor activity. To generalize the intended target to other relatable targets, this assay endpoint is annotated to the growth factor intended target family, where the subfamily is EGF-like domain.
A total of 1060 chemcials from the ToxCast library were tested in eight-point concentration-response experiments. Cell culture and cytotoxicity assays were conducted at Thermo Fisher Scientific's Custom Services facility (Madison, WI). A single lot of human HepaRG cells (Thermo Fisher Scientific, Frederick, MD) was used for the cell culture experiments. 96-well format collagen type I coated plates of human HepaRG cells were prepared using established methods. Briefly, cryopreserved HepaRG cells were thawed, plated at a density of approximately 100,000 cells/well in HepaRG Thaw, Plate, and General Purpose media (HPRG770, Thermo Fisher Scientific), and incubated for 48 hours. 0.5% DMSO was selected as vehicle control to balance the requisite need of DMSO in HepaRG cultures to maintain differentiation (for example, baseline metabolism, proportions of hepatocytes vs. cholangiocytes), while enabling further hepatic receptor pathway activation (for example, PXR and CAR) in response to chemical exposure. 48 hours after plating, the culture medium was replaced with HepaRG Serum-Free Incudtion Media. Cells were exposed to each test chemical in duplicate and maintained in CO2 incubators for another 48 hours. Chemical plates were thawed to room temperature and 200x concentrations of treatment groups were prepared. 8-point conentration-reponse curves were made with the highest exposure at 100 uM, followed by half-log dilutions, all in 0.5% DMSO. Each test plate contained variouse controls, induction positive controls (1mM phenobarbital), cytotoxicity positive controls ([…] aflatoxin B1), vehicle controls (0.5% DMSO), and total lysis controls (0.5% DMSO). Cell morphology images were taken using an Essen IncuCyte FLR automated microscope, with six 96-well plates imaged in about 24 minutes. Images were captured and exported and JPEG files. Spent culture media was transfered to black-well plates for the LDH assay, and remaining media was sorted at -80 C for later use. Cells were treated with RLT buffer and frozen until shipped for gene expression analysis. Total RNA was isolated from the cell suspension in 75 uL of Buffer RLT (Qiagen, Germantown, MD 20874) by Quintiles/Expression Analysis (Durham, NC) using a custom isolation procedure. Total RNA from each plate well was transferred to a preamplification plate. Fluidigm's 96.96 Dynamic ArrayTM (Fluidigm, Amsterdam, the Netherlands) technology was used for gene expression analyses by quantitative reverse transcription polymerase chain reaction (qRT-PCR, performed by Quintiles/Expression Analysis, Durham, NC)89. Standard TaqManTM Assays (Applied Biosystems/ThermoFisher Scientific, Foster City, CA) were used to assess the expression of 93 genes selected based on their selectivity and sensitivity to important hepatic receptors known to be modulated by environmental chemicals; importance in human hepatocyte functionality; and hepatotoxicity. […]
In the case of `CN(C)C=O`, the compound was classed as inactive.

For the compound `CC1=C(/C=C/C(C)=C/C=C/C(C)=C/C(=O)O)C(C)(C)CCC1`, the result was inactive.

Take `CCN(CC)CCNc1ccc(CNC=O)c2sc3ccc(OC)cc3c(=O)c12`: the AC50 is 12.5 µM (active).

On to `ClC1=C(Cl)C(Cl)(Cl)C(Cl)=C1Cl`, for which the outcome was inactive.

Turning to `CC#C[C@]1(O)CC[C@H]2[C@@H]3CCC4=CC(=O)CCC4=C3[C@@H](c3ccc(N(C)C)cc3)C[C@@]21C`, the AC50 was 44.9 µM (active).

On to `CC(C)(C)c1cc(C(C)(C)C)c(O)c(C(C)(C)C)c1`, for which the result was inactive.

Take `OCCC(F)(F)C(F)(F)C(F)(F)C(F)(F)C(F)(F)C(F)(F)F`: the outcome was inactive.

With `CCC(C)(C)C1CCC(O)CC1` (stereo not given), the compound was called inactive.

For `CCC(=C(c1ccc(O)cc1)c1ccc(OCCN(C)C)cc1)c1ccccc1`, the result was inactive.

As to `CCCCCCCCCCCCCCCS(=O)(=O)Oc1ccccc1`, the outcome was inactive.

On to `O=c1c(-c2ccc(O)cc2)coc2cc(O)ccc12`, for which the outcome was inactive.

For `CCCCOCCO`, the compound was called inactive.

As to `OC1CCC(C2CCCCC2)CC1` (stereo not given), the compound was classed as inactive.

Regarding `CN1CCC[C@H]1c1cccnc1`, the outcome was inactive.

For `NC(=O)N1C(=O)C(C(=O)c2cc(Cl)cs2)c2cc(F)c(Cl)cc21` (stereo not given), the AC50 was 89.3 µM (active).

Take `Cc1oc(-c2ccccc2)nc1CCOc1ccc(C[C@H](Nc2ccccc2C(=O)c2ccccc2)C(=O)O)cc1`: the AC50 is 0.0617 µM (active).

As to `CCCCCCC(=O)O`, the result was inactive.

For the compound `CC(C)(C)CC(C)(C)c1ccc(O)c(-n2nc3ccccc3n2)c1`, the outcome was inactive.

On to `CCc1ccc(CCOc2ccc(CC3SC(=O)NC3=O)cc2)nc1` (stereo not given), for which the AC50 is 24 µM (active).

Take `COc1ccc([N+](=O)[O-])cc1N`: the outcome was inactive.

`COCC(C)OCC(C)O` (stereo not given): the compound was classed as inactive.

For the compound `O=[N+]([O-])c1ccc(O)cc1`, the compound was called inactive.

For `C[C@@H]1C[C@H]2[C@@H]3CCC4=CC(=O)C=C[C@]4(C)[C@@]3(F)[C@@H](O)C[C@]2(C)[C@@]1(O)C(=O)COP(=O)(O)O`, the compound was classed as inactive.

With `c1ccc2cc3c(ccc4ccccc43)cc2c1`, the outcome was inactive.

For the compound `CCc1nn(C2CCCCC2)c2cc(C3(C#N)CCC(C(=O)O)CC3)ccc12` (stereo not given), the AC50 is 65.5 µM (active).

As to `C=C(C)C(=O)OCCC(F)(F)C(F)(F)C(F)(F)C(F)(F)C(F)(F)C(F)(F)F`, the call was inactive.

For the compound `OCCC(F)(F)C(F)(F)C(F)(F)C(F)(F)C(F)(F)C(F)(F)C(F)(F)C(F)(F)F`, the call was inactive.

For the compound `CC(=O)CC(C)(C)O`, the outcome was inactive.

On to `CCCCCCCCC(=O)O`, for which the result was inactive.

For the compound `Cc1cc(CCN2CCN(c3nsc4ccccc34)CC2)cc2c1NC(=O)CC2(C)C`, the compound was classed as inactive.

Take `N#C[C@@H]1CC(F)(F)CN1C(=O)CNC1CC2CCC(C1)N2c1ncccn1` (stereo not given in full): the compound was called inactive.

As to `C#C[C@]1(O)CC[C@H]2[C@@H]3CCC4=CC(=O)CC[C@@H]4[C@H]3CC[C@@]21C`, the compound was called inactive.

Turning to `CC[C@H](c1ccc(O)cc1)[C@@H](CC)c1ccc(O)cc1`, the outcome was inactive.

For `Cc1cc(C)c(O)c(C)c1`, the compound was called inactive.

With `NC(=O)N(O)[C@@H]1C=C[C@H](Oc2cccc(Oc3ccc(F)cc3)c2)C1`, the AC50 is 76.2 µM (active).

On to `CC(C)(C)c1ccc(O)c(C(C)(C)C)c1`, for which the compound was classed as inactive.

Regarding `CCOC(=O)CC(O)(CC(=O)OCC)C(=O)OCC`, the result was inactive.

Consider `c1ccc2c(c1)ccc1ccccc12`, for which the compound was called inactive.

As to `CCCOC(=O)c1ccc(O)cc1`, the result was inactive.

Regarding `CCCCC(CC)COC(=O)CCCCC(=O)OCC(CC)CCCC` (stereo not given), the outcome was inactive.
